# Compound activity deposited in PubChem by several laboratories.
# Shown are actives, neighbours in structure and some others; about 4.5% of the full set was active somewhere.
# Gli-Sufu block: blocks Gli-Sufu signaling in a luciferase reporter | Sufu-KO-LIGHT fibroblasts, Gli luciferase reporter luminescence | inhibition, % at 5 µM | hit rate 0.74% among 340,000;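 active = inhibition above about 55%, limit read from the data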
# 697 NFkB inh: inhibitors of the PMA/ionomycin-induced NF-kB reporter in 697 B cells; 697 B-cell NF-kB luciferase reporter, 16 h; inhibition, % at 4 µM; hit rate 0.33% among 330,000; AID 435022; in the data active = inhibition above about 35%
# CSC inhib: blocks cancer stem cells; cancer stem cell-like cells viability, luminescence; hit rate 1.1% among 300,000; inhibition, % at 7.5 µM; in the data active = inhibition above about 75%; tested in HMLE shEcad cells
# Mdm2-MdmX inh: human Mdm2/MdmX binding inhibition | AID 485346 | O15151+Q00987 | SaOS-2 split-luciferase Mdm2/MdmX complementation, luminescence | hit rate 3% among 330,000 | inhibition, % at 8 µM;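 active = inhibition of at least 50% at 8 µM in the primary screen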
# Target sequence (O15151 whole entry, looked up): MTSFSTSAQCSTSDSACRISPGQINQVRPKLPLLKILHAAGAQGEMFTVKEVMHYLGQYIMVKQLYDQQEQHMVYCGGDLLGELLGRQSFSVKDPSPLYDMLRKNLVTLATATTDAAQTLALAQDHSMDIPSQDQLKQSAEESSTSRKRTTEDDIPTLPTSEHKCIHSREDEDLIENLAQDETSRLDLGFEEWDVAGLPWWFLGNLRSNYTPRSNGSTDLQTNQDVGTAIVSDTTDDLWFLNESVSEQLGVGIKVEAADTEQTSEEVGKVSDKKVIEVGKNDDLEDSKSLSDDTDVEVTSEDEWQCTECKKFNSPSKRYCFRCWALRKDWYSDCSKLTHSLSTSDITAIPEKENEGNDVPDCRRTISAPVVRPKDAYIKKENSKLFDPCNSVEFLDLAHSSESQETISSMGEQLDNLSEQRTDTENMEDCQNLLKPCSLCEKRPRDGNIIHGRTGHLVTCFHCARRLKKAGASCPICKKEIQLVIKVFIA
# Target sequence (Q00987 whole entry, looked up): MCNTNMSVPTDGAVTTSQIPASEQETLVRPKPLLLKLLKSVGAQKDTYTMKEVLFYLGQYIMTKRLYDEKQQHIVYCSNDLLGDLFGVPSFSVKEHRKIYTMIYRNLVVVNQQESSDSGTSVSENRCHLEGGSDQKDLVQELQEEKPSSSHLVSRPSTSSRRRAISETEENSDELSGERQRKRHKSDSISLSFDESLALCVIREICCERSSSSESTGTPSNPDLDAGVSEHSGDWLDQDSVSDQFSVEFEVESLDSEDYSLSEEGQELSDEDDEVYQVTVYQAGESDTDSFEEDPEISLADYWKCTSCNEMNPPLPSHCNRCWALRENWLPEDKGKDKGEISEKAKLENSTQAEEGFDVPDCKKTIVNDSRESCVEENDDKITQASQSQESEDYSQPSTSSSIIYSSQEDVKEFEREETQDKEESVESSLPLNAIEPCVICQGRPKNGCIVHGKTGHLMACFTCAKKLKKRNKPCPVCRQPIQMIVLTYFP
# Beta apoptosis: beta cell apoptosis inhibition | INS-1E cytokine-induced death, ATP luminescence, 48 h; percent of positive-control rescue, neutral wells zero | protection from apoptosis, % (concentration not given with the values) | hit rate 0.8% among 300,000 | AID 435005;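 active = Every replicate reaches about 75%, or at least half do and their mean reaches it too, limit read from the data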;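 note: higher means more ATP so stronger rescue from cytokine killing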
# Jurkat NFkB inh: inhibitors of the PMA/ionomycin-induced NF-kB reporter in Jurkat cells. inhibition, % at 4 µM. PMA/ionomycin-induced NF-kB luciferase reporter, luminescence. hit rate 0.53% among 330,000; in the data active = inhibition above about 50%
# Mdm2-MdmX conf: confirmation of human Mdm2/MdmX interaction inhibitors | shares compounds with Mdm2-MdmX inh | Mdm2-MdmX binding, luminescent assay | inhibition, % at 8 µM | hit rate 55% among 10,000; in the data active = inhibition above about 40%
# Full FLuc ctr: full-length luciferase inhibition in Mdm2/MdmX counter-screen; hit rate 77% among 6,200; shares compounds with Mdm2-MdmX inh; inhibition, % at 8 µM; SaOS-2 full-length luciferase counterscreen, luminescence; AID 504607;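 active = mean inhibition at 8 µM reaching about 37%, which flags the compound as non-specific, limit read from the data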;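 note: p53-null SaOS-2 cells with luciferase driven by a doxycycline-inducible promoter; compound on cells about two nights before reading with doxycycline added after day one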
# A number is an active result; . = inactive; / = no result shown.
SMILES,Gli-Sufu block,697 NFkB inh,CSC inhib,Mdm2-MdmX inh,Beta apoptosis,Jurkat NFkB inh,Mdm2-MdmX conf,Full FLuc ctr
COc1cc(/C=C/c2ccc3cccc(O)c3n2)ccc1O,.,.,75.3,99.7,.,.,.,/
O=C(CSc1ccc(-c2ccco2)nn1)Nc1ccc(F)cc1F,.,.,.,.,.,.,/,/
COc1cccc(C(=O)N2CCN(Cc3ccccc3Br)CC2)c1,.,.,/,.,/,.,/,/
Cc1ccc(/C=C2\SC(=S)N(CCC(=O)NNC(=O)c3ccccc3O)C2=O)cc1,.,.,.,53,/,.,.,/
Cc1cnc(NC(=O)CN2CCN(c3ccccn3)CC2)s1,.,.,.,67.2,79.0,.,63.3,63.9
Cc1cc2c(cc1S(=O)(=O)N1CCN(c3ccc(Cl)cc3)CC1)OCCN2C,.,.,.,85,.,.,.,/
CN(C)CCN(C(=O)/C=C/c1cccs1)c1nc2ccc(F)cc2s1,.,.,.,59,.,.,43,56
COCCn1c(N)c(S(=O)(=O)c2cccs2)c2nc3ccccc3nc21,.,.,.,.,.,.,/,/
COc1ccc(N2CCN(S(=O)(=O)c3cc(-c4cc(C)no4)ccc3C(C)C)CC2)cc1,.,.,.,50.6,.,.,.,/
COc1ccc(S(=O)(=O)N(C)C[C@H]2Oc3c(NS(=O)(=O)c4cn(C)cn4)cccc3C(=O)N([C@H](C)CO)C[C@@H]2C)cc1,.,.,.,.,.,.,/,/
CCOC(=O)c1sc(NC(=O)Nc2ccc(Cl)cc2)cc1C,.,.,.,75,89,.,86,55
O=C(COC(=O)C1CC1)NCCc1ccc(Cl)cc1,.,.,/,.,/,.,/,/
Cc1ccccc1CS(=O)(=O)c1ncc(Cl)c(C(=O)Nc2ccc(F)cc2)n1,.,/,98.3,100.0,.,/,65.4,52.1
N#Cc1ncc(-c2ccc3c(c2)OCCOCCOCCOCCOCCO3)nc1C#N,.,.,.,71,.,.,61,.
CCCCC(Nc1ncnc2ccccc12)C(=O)O (stereo not given),.,.,.,.,.,.,/,/
Cn1c(O)c(N=NC(=S)Nc2ccccc2F)c2cc(S(=O)(=O)N3CCOCC3)ccc21,.,/,/,/,/,/,/,/
COC(=O)C1=C(C)N(c2ccc(Cl)c(Cl)c2)C(=O)C1,.,.,.,96.9,.,.,.,/
O=C(CCl)NCc1cc(-c2ccc(Cl)cc2)no1,.,.,.,73,.,.,.,66
C=CC[C@H](CC(=O)N(CCO)Cc1ccccc1)C(=O)N[C@H](COC(=O)[C@@H](CC=C)Cc1ccc(F)cc1)Cc1ccccc1,.,.,.,71.3,.,.,.,/
Cc1ccc2c(c1)C(=O)C(=O)N2Cc1ccc(Br)cc1,.,.,/,66,.,.,63,74
CC(=O)c1ccc(NC(=O)C(Cc2ccccc2)n2cccc2)cc1 (stereo not given),.,.,.,.,.,.,/,/
Cc1ccc(-c2csc3ncnc(Sc4nnc(CN5CCCCCC5=O)o4)c23)cc1,.,.,81,83,.,.,100,.
CC(C)n1cnnc1SCC(=O)NC(=O)c1ccccc1,.,.,.,.,.,.,/,/
CCCCNc1nc(-c2ccccc2)c(C(=O)OCC)cc1C#N,.,.,.,.,.,.,/,/
CC1(C)CC(NC(=O)c2cccc(S(=O)(=O)N(Cc3ccccc3)c3ccccc3)c2)CC(C)(C)N1,.,.,.,95,.,.,59,61
Cc1ccc2nc(-c3ccc(NC(=S)NC(=O)C(C)C)cc3)sc2c1,/,.,.,.,.,.,/,/
COc1ccc(C(=O)Nc2nc(-c3ccccn3)cs2)cc1S(=O)(=O)N1CCOCC1,.,.,.,.,.,.,/,/
O=c1oc2cc(Oc3c([N+](=O)[O-])cc(C(F)(F)F)cc3[N+](=O)[O-])ccc2c2c1CCCC2,.,.,.,67,/,.,.,/
CCN(CC)c1ccc(/C=C(/C#N)c2nc3ccccc3[nH]2)c(OC(C)C)c1,.,.,.,80,.,.,77,88
